We go through 15 compounds from PubChem BioAssay (NCATS).

Several values for one entry are separate records, joined by “and”; a condition that tells them apart may be missing. Equal entries are not always repeated. A number with no mark means an inactive call. The call rests on the fitted dose curve; in most records, active means well fitted activation curve with a large enough effect; inconclusive means small, poorly fitted or top-dose-only effect; inactive means flat fitted curve, though single readings scatter.

The target in the test is Peroxisome proliferator-activated receptor alpha (Homo sapiens) (UniProt Q07869). The test is described as follows: qHTS assay for small molecule agonists of the peroxisome proliferator-activated receptor alpha (PPARalpha) signaling pathway (AID 651778). Further: % of control where 0% means no effect. To be noted: PathHunter PPARalpha complementation, chemiluminescence, 6 h; hits give high values. An excerpt: National Center for Advancing Translational Sciences [NCATS]
Chain of Peroxisome proliferator-activated receptor alpha (Homo sapiens) (Q07869 whole entry, looked up): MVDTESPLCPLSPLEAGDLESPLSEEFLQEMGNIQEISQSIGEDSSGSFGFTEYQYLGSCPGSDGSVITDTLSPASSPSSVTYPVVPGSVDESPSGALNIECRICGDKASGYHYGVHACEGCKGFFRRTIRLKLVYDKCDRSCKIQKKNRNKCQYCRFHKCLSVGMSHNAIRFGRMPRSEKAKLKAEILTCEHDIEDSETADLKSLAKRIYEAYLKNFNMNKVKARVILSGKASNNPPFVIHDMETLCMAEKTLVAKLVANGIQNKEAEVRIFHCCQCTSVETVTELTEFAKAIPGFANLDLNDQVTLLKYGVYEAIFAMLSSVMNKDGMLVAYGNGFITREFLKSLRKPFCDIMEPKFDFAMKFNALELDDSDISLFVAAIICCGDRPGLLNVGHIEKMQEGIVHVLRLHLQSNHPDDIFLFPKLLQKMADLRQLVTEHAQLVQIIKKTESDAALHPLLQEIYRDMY
NIH Chemical Genomics Center [NCGC]
U.S. Environmental Protection Agency [EPA]
National Institutes of Environmental Health Sciences [NIEHS]
National Toxicology Program [NTP]
The Peroxisome proliferator-activated receptors (PPARs) are lipid-activated transcription factors of the nuclear receptor superfamily with three distinct subtypes (alpha, garmma and beta/delta). All these subtypes heterodimerize with retinoid X receptor and have different physiological functions. PPARalpha is highly expressed in tissues with high rates of mitochondrial fatty acid oxidation, such as liver, heart, muscle, kidney and cells of the arterial wall. PPARalpha is a major regulator of lipid metabolism and energy homeostasis.
A cell based assay was used to identify activators of PPARalpha. The assay detects binding of a ligand to PPARalpha leading to its activation, translocation and complementation thus forming a functional enzyme capable of hydrolyzing the substrate molecule and generating chemiluminescent signal.
2,000 cells in 6 uL/well were dispensed into white wall/solid bottom 1536-well plates using a Multidrop Combi (Thermo Scientific) dispenser. After incubation 37 C and 5% CO2 overnight, 23 nL compound or DMSO only were transferred by a pin tool. The plates were incubated for 6 hr at 37 C and 5% CO2. 3 ul PathHunter detection reagent (Discoverx) was then added to each well and following 60 min incubation at room temperature, chemiluminescence was quantified on a ViewLux CCD-based plate reader.
For the compound `NC[C@H](O)c1ccc(O)c(O)c1`, the max response is -1.8%.

On to `Cn1cnc([N+](=O)[O-])c1Sc1ncnc2nc[nH]c12`, for which the max response is -2.81% and -2.18%.

Consider `NC(=O)c1cnccn1`, for which the max response is -0.88% and -1.97%.

For the compound `Cc1[nH]c(=O)c(C#N)cc1-c1ccncc1`, the max response is 0.228%.

Regarding `O=C1CCC(N2C(=O)c3ccccc3C2=O)C(=O)N1` (stereo not given), the max response is -0.602%.

On to `COc1ccc2nc(S(=O)Cc3ncc(C)c(OC)c3C)[nH]c2c1` (stereo not given), for which the max response was 6.65%.

In the case of `CNC[C@H](O)c1cccc(O)c1`, the max response was -0.749%.

For the compound `O=c1[nH]cnc2[nH]ncc12`, the max response was -0.201%.

For the compound `C[C@]12CCC(=O)C=C1CC[C@@H]1[C@@H]2[C@@H](O)C[C@@]2(C)[C@H]1CC[C@]2(O)C(=O)CO`, the max response is -0.295%.

On to `Cc1c(C)c2c(c(C)c1O)CCC(C)(COc1ccc(CC3SC(=O)NC3=O)cc1)O2` (stereo not given), for which the max response is 1.07%.

Take `NS(=O)(=O)c1cc2c(cc1Cl)NC=NS2(=O)=O`: the max response is -1.54%.

As for `O=NN(CCCl)C(=O)NCCCl`, the max response is -2.23%.

On to `Cc1ccccc1C(OCCN(C)C)c1ccccc1` (stereo not given), for which the max response was -4.12%.

On to `CC(=O)Oc1ccccc1C(=O)O`, for which the max response was -3.17% and 6.24% and -1.09%.

With `NC(N)=NC(=O)c1nc(Cl)c(N)nc1N`, the max response is -5.82%.
